Data on 31 compounds can be found in PubChem BioAssay (EPA / NIEHS).

Molecules are shown by their SMILES. Some structures have more than one record in an assay (separate samples or runs), and their calls can disagree. Active and inactive are the calls of the source. How the source made its calls: active means hit-call score of the fitted dose curve at least 0.9, where 1 is the maximum; inconclusive means response in the unintended direction; inactive means score below 0.9.

The assay is described as follows: IUF_NPC2-5_cytotoxicity_120hr: Cytotoxicity Assessment at 120 hours in the Leibniz Research Institute for Environmental Medicine (IUF) Neural Progenitor Cell Migration and Differentiation Assay (NPC2-5) (AID 2284307).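 On AC50: LDH released into supernatant as membrane damage marker via resorufin fluorescence.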 Here is the method:
IUF_NPC2-5 is a cell-based, multiplexed assay that uses hNPC, a human primary neural progenitor cells, with measurements taken at 72 or 120 hours after chemical dosing in a 96-well plate. Human neural progenitor cells (hNPC) are generated from human fetal brain cortex at gestational week (GW) 16-19. In the neural progenitor cell migration and differentiation assay (NPC2-5), hNPCs grown as spheres are plated on an extracellular matrix and migrate and differentiate out of the sphere core. The processes radial glia migration, neuronal and oligodendrocyte migration as well as neuronal differentiation, neuronal morphology and oligodendrocyte differentiation are studied using automated phase contrast imaging and automated fluorescence imaging in combination with high content image analysis. In parallel, the cell viability is assessed using an alamar blue viability assay and the cytotoxicity using a lactate dehydrogenase dependent membrane integrity assay.IUF_NPC2-5_cytotoxicity_120hr is one of 12 assay components measured from the IUF_NPC2-5 assay. It is designed to measure cytotoxicity at 120hr due to loss of membrane integrity. LDH measurements are performed from medium supernatants of each well and are based on the reduction of resazurin to resorufin measured as fluorescence signal (relative fluorescence unit) in a multiplate reader. Data from the IUF_NPC2-5_cytotoxicity_120hr component was analyzed at the endpoint IUF_NPC2-5_cytotoxicity_120hr in the positive analysis fitting direction relative to the dynamic range and baseline of activity. Using a type of viability reporter, gain-of-signal activity can be used to understand cytotoxicity effects.
Culture protocol: After the cell expansion period the cells are cultured for up to four weeks in which they are passaged every week as described in 3.6. Between one to three days after passaging spheres at a size of 0.3 mm are picked for the test method. For the assessment of neural progenitor cell migration and differentiation, the spheres are plated on poly-D-lysine/laminin coated 96-well flat bottom plates in differentiation medium (N2) to initiate migration and differentiation. Thereby one 0.3 mm big sphere is plated in the middle of a well. The differentiation medium consists of DMEM and Ham's F12 at a ratio of 3 to 1 supplemented with 1% N2 and 1% penicillin and streptomycin. Within 5 days NPCs radially migrate out of the sphere core and differentiate into radial glia cells (nestin positive), neurons (TUBB3 positive), oligodendrocytes (O4 positive) and astrocytes (GFAP positive). Cultivation during the test method is performed at 37C and 5% CO2 at a ph of 7.2-7.6.Exposure: 0.3 mm big hNPC are plated in the already prepared test conditions. Exposure starts at day 0 of differentiation and is continued over five days of differentiation until the experiment is terminated. Cells are fed with fresh medium at day 3 of differentiation. Therefore, half of the test condition solution (e.g. solvent control or compound dilution) is replaced by freshly prepared test condition solution.Test Method: Migration distance and cytotoxicity is determined after 72 hours based on brightfield images of each well. The assay is terminated by the assessment of cell viability and cytotoxicity as well as cell fixation after 120 h. Immunocytochemistry is performed for Hoechst positive nuclei, TUBB3 positive neurons and O4 positive oligodendrocytes. On the ICC images, migration after 120 hours, neuronal and oligodendrocyte number, neuronal morphology and neuron/oligodendrocyte specific migration is assessed. immunocytochemical staining (ICC) generates an image for each sphere. The plates are scanned using an automated high content imaging device and all nuclei and their positions are determined automatically based on their intensity and size. Images are imported to the Omnisphero software to run the image analysis that measures the following endpoints. […]
For the compound `CP(=O)(O)CCC(N)C(=O)O` (configuration not stated), the compound was classed as inactive. As for `Brc1ccc(Oc2ccc(Br)cc2Br)c(Br)c1`, the result was inactive. Regarding `[Cd+2].[Cl-].[Cl-]`, the AC50 was 11.2 µM (active). Regarding `[CH3][Hg][Cl]`, the concentration at half-maximal activity (AC50) was 0.275 µM (active) and the outcome was inactive.

Regarding `CC1(C)[C@H](C=C(Cl)Cl)[C@H]1C(=O)OCc1c(F)c(F)cc(F)c1F`, the result was inactive. In the case of `CCOP(=O)(OCC)OC(Cl)C(Cl)(Cl)Cl` (configuration not stated), the compound was called inactive. With `[O-][Cl+3]([O-])([O-])O`, the compound was classed as inactive.

Regarding `CCOP(=O)(Oc1cnc(C(C)(C)C)nc1)OC(C)C` (configuration not stated), the outcome was inactive. Turning to `Cn1nc(C(F)(F)F)c(CS(=O)(=O)C2=NOC(C)(C)C2)c1OC(F)F`, the outcome was inactive. `O=[As]O`: the outcome was inactive. On to `CNC(=N[N+](=O)[O-])NCC1CCOC1` (configuration not stated), for which the call was inactive.

As to `CC1(C)[C@@H](C=C(Cl)Cl)[C@@H]1C(=O)O[C@@H](C#N)c1ccc(F)c(Oc2ccccc2)c1`, the compound was classed as inactive. Consider `CC1(C)C(C=C(Cl)Cl)C1C(=O)O[C@H](C#N)c1cccc(Oc2ccccc2)c1` (some centres not stated), for which the result was inactive. As for `C[n+]1ccc(-c2cc[n+](C)cc2)cc1`, the compound was classed as inactive. For `C/C(=C/C=C/[C@@H](C)C(=O)O)[C@H]1CN[C@H](C(=O)O)[C@H]1CC(=O)O`, the outcome was inactive. As to `CCOP(=O)(OCC)SCSC(C)(C)C`, the call was inactive. Consider `CC1(C)[C@H](C(=O)O[C@H](C#N)c2cccc(Oc3ccccc3)c2)[C@@H]1C=C(Br)Br`, for which the result was inactive. Still for that read-out and setting: the entry for `CC1(C)C(C=C(Cl)c2ccc(Cl)cc2)C1C(=O)OC(C#N)c1ccc(F)c(Oc2ccccc2)c1` (configuration not stated) is “inactive”. Same read-out and setting: for `C[n+]1ccc(-c2ccccc2)cc1` the value was “inactive”; for `CC1(C)C(C=C(Cl)Cl)[C@H]1C(=O)O[C@H](C#N)c1cccc(Oc2ccccc2)c1` (some centres not stated), “inactive”; for `CC(=O)[O-].CC(=O)[O-].O.O.O.[Pb+2]`, “inactive”. `CC(=O)[O-].[Tl+]`: the call was inactive.

On to `Cc1ccc(OP(=O)(Oc2ccc(C)cc2)Oc2ccc(C)cc2)cc1` (tested in a mixture with another compound), for which the compound was classed as inactive. As to `COP(=O)(OC)SCN1C(=O)c2ccccc2C1=O`, the call was inactive. Consider `CCOP(=O)(OCC)SCSCC`, for which the outcome was inactive. For the compound `CC(C)CCCCCCCOP(=O)(Oc1ccccc1)Oc1ccccc1`, the result was inactive. With `CNC1(c2ccccc2Cl)CCCCC1=O` (configuration not stated), the half-maximal activity concentration (AC50) was 1.48 µM (active). With `CC(C)CC(C)c1sccc1NC(=O)c1cn(C)nc1C(F)(F)F` (configuration not stated), the call was inactive. Take `CCOP(=S)(OCC)SCS(=O)C(C)(C)C` (configuration not stated): the compound was called inactive.

Turning to `O=C1N[C@@H]2C(=C[C@H](O)[C@@H](O)[C@H]2O)c2cc3c(c(O)c21)OCO3`, the AC50 was 0.0131 µM (active). `Brc1ccc(Oc2cc(Br)c(Br)cc2Br)c(Br)c1`: the compound was classed as inactive.
